PubChem BioAssay (NCI)
About 79,000 compounds went through this panel and 15% of them were active in at least one assay; those are over-represented in the sample as a whole. Unmarked numbers belong to inactive results. Active and inactive are the calls of the source. No stated cut-off is given here; in the data, active means growth inhibition above about 70%; inactive means the rest.

Legend:
[1] = NCI Yeast Anticancer Drug Screen. Data for the rad52 strain (AID 147);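 further: 0% = growth of vehicle-treated control cultures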; details: S. cerevisiae rad52 mutant growth inhibition, stronger effect = higher value
Procedure, shortened: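 Yeast strain carrying a DNA damage repair alteration was exposed to test compounds. Growth inhibition was measured relative to vehicle-treated controls.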

[2] = NCI Yeast Anticancer Drug Screen. Data for the wt1 strain (AID 149);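 further: 0% = growth of vehicle-treated wt1 cultures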; details: S. cerevisiae wt1 strain (SPY 50644) growth inhibition, stronger effect = higher value
Procedure, shortened: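 wt1 yeast, compound-treated; % growth inhibition vs vehicle control.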

[3] = NCI Yeast Anticancer Drug Screen. Data for the rad50EPP+ strain (AID 151);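 further: 0% = growth of vehicle-treated control cultures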; details: S. cerevisiae rad50 mutant strain, stronger effect = higher value
Procedure, shortened: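 Yeast strain carrying rad50 alteration (rad50EPP+) exposed to compounds; growth inhibition measured relative to vehicle-treated controls.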

[4] = NCI Yeast Anticancer Drug Screen. Data for the mgt1 strain (AID 153); details: S. cerevisiae mgt1 mutant growth inhibition, stronger effect = higher value
Procedure, shortened: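 Yeast mgt1 strain (DNA repair/cell-cycle alteration panel) exposed to compounds; growth inhibition measured relative to vehicle-treated controls.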

[5] = NCI Yeast Anticancer Drug Screen. Data for the rad50 strain (AID 155);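 further: 0% = growth of vehicle-only cultures of the same strain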; details: S. cerevisiae rad50 strain growth inhibition, stronger effect = higher value
Procedure, shortened: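 Genetically altered yeast (DNA repair pathway); compound treatment; growth inhibition vs vehicle ctrl.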

[6] = NCI Yeast Anticancer Drug Screen. Data for the mec2-1 strain (AID 157); details: S. cerevisiae mec2-1 strain, stronger effect = higher value
Procedure, shortened: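 mec2-1 yeast strain, carrying an alteration in DNA damage repair or cell cycle control, was exposed to compounds; growth inhibition was measured relative to vehicle-treated controls.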

[7] = NCI Yeast Anticancer Drug Screen. Data for the rad14 strain (AID 159);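 further: 0% = growth of vehicle-treated control cultures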; details: S. cerevisiae rad14 strain growth inhibition, stronger effect = higher value
Procedure, shortened: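 Test compounds were applied to a repair-deficient yeast strain. Its growth was then compared with that of cultures given vehicle alone, and inhibition was expressed relative to those controls.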

[8] = NCI Yeast Anticancer Drug Screen. Data for the sgs1 mgt1 strain (AID 161);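 further: 0% = growth of cultures given vehicle only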; details: S. cerevisiae sgs1 mgt1 strain, stronger effect = higher value
Procedure, shortened: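 This yeast growth screen uses a strain with defined DNA-repair lesions; compound-treated growth is compared with vehicle-treated growth.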

[9] = NCI Yeast Anticancer Drug Screen. Data for the CLN2oe strain (AID 163);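 further: 0% = growth of vehicle-only control cultures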; details: S. cerevisiae CLN2oe strain, stronger effect = higher value
Procedure, shortened: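 Yeast cells carrying a defined cell-cycle control alteration were exposed to test compounds. Growth inhibition was scored against vehicle-treated control cultures.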

[10] = NCI Yeast Anticancer Drug Screen. Data for the cln2 rad14 strain (AID 165);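 further: 0% = growth equal to vehicle treated cultures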; details: S. cerevisiae cln2 rad14 strain, stronger effect = higher value
Procedure, shortened: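 Yeast carrying cln2 and rad14 alterations (cell cycle control and DNA damage repair) were exposed to compounds. Growth inhibition was measured against vehicle-treated controls.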

[11] = NCI Yeast Anticancer Drug Screen. Data for the bub3 strain (AID 167); details: S. cerevisiae bub3 mutant strain, stronger effect = higher value
Procedure, shortened: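 Yeast carrying a defined mutation is treated with each compound, and growth is compared with that of vehicle-exposed cells to give inhibition.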

[12] = NCI Yeast Anticancer Drug Screen. Data for the wt2 strain (AID 169);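 further: 0% = growth of vehicle-treated yeast cultures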; details: S. cerevisiae wt2 strain growth inhibition, stronger effect = higher value
Procedure, shortened: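 Yeast cells were exposed to test compounds, and growth inhibition was measured relative to vehicle-treated controls.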

[13] = NCI Yeast Anticancer Drug Screen. Data for the sgs1 strain (AID 173);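 further: 0% = growth of vehicle-only control cultures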; details: S. cerevisiae sgs1 mutant, stronger effect = higher value
Procedure, shortened: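 Yeast mutant strains carrying defined defects in DNA damage repair or cell cycle control were exposed to test compounds. Growth inhibition was scored against vehicle-treated controls.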

[14] = NCI Yeast Anticancer Drug Screen. Data for the mlh1 rad18 strain (AID 175); details: S. cerevisiae mlh1 rad18 strain growth inhibition, stronger effect = higher value
Procedure, shortened: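 Growth inhibition of the yeast strain was measured after compound exposure and expressed relative to vehicle-treated controls. The strain carries defined defects in DNA damage repair.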

[15] = NCI Yeast Anticancer Drug Screen. Data for the rad18 strain (AID 177); details: S. cerevisiae rad18 mutant growth inhibition, stronger effect = higher value
Procedure, shortened: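 Yeast carrying a defined DNA damage repair alteration were exposed to compounds. Growth inhibition was expressed relative to vehicle-treated controls.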

[16] = at 5.0 µM (retest, dose inferred, filed as 0.5)
[17] = at 50.0 µM (retest, dose inferred, filed as 5.0)

N#CNC(N)=Nc1cc2ccccc2c2ccccc12
growth inhibition ([1]; at 1.2 µM): 34% | growth inhibition ([1]; at 3.7 µM): 60% | growth inhibition ([1]; at 11.0 µM): 88% (active) | growth inhibition ([1]; at 33.0 µM): 95% (active) | growth inhibition ([1]; at 100.0 µM): 92% (active) | growth inhibition ([2]; at 1.2 µM): 3% | growth inhibition ([2]; at 3.7 µM): 25% | growth inhibition ([2]; at 11.0 µM): 61% | growth inhibition ([2]; at 33.0 µM): 87% (active) | growth inhibition ([2]; at 100.0 µM): 90% (active) | growth inhibition ([3]; at 1.2 µM): 8% | growth inhibition ([3]; at 3.7 µM): 16% | growth inhibition ([3]; at 11.0 µM): 61% | growth inhibition ([3]; at 33.0 µM): 82% (active) | growth inhibition ([3]; at 100.0 µM): 79% (active) | growth inhibition ([4]; at 1.2 µM): 27% | growth inhibition ([4]; at 3.7 µM): 40% | growth inhibition ([4]; at 11.0 µM): 71% (active) | growth inhibition ([4]; at 33.0 µM): 88% (active) | growth inhibition ([4]; at 100.0 µM): 92% (active) | growth inhibition ([5]; at 1.2 µM): 45% | growth inhibition ([5]; at 3.7 µM): 69% | growth inhibition [5, 16]: 60% | growth inhibition ([5]; at 11.0 µM): 90% (active) | growth inhibition ([5]; at 33.0 µM): 96% (active) | growth inhibition [5, 17]: 97% (active) | growth inhibition ([5]; at 50.0 µM): 89.5% (active) | growth inhibition ([5]; at 100.0 µM): 90% (active) | growth inhibition ([6]; at 1.2 µM): 24% | growth inhibition ([6]; at 3.7 µM): 32% | growth inhibition [6, 16]: 48% | growth inhibition ([6]; at 11.0 µM): 58% | growth inhibition ([6]; at 33.0 µM): 78% (active) | growth inhibition [6, 17]: 96% (active) | growth inhibition ([6]; at 50.0 µM): 67.1% | growth inhibition ([6]; at 100.0 µM): 82% (active) | growth inhibition ([7]; at 1.2 µM): 36% | growth inhibition ([7]; at 3.7 µM): 53% | growth inhibition ([7]; at 11.0 µM): 85% (active) | growth inhibition ([7]; at 33.0 µM): 95% (active) | growth inhibition ([7]; at 100.0 µM): 93% (active) | growth inhibition [8, 16]: 57% | growth inhibition [8, 17]: 96% (active) | growth inhibition ([8]; at 50.0 µM): 78.8% (active) | growth inhibition ([9]; at 1.2 µM): 38% | growth inhibition ([9]; at 3.7 µM): 46% | growth inhibition ([9]; at 11.0 µM): 68% | growth inhibition ([9]; at 33.0 µM): 83% (active) | growth inhibition ([9]; at 100.0 µM): 84% (active) | growth inhibition [10, 16]: 55% | growth inhibition [10, 17]: 90% (active) | growth inhibition ([10]; at 50.0 µM): 91.3% (active) | growth inhibition ([11]; at 1.2 µM): 34% | growth inhibition ([11]; at 3.7 µM): 32% | growth inhibition [11, 16]: 40% | growth inhibition ([11]; at 11.0 µM): 67% | growth inhibition ([11]; at 33.0 µM): 87% (active) | growth inhibition [11, 17]: 96% (active) | growth inhibition ([11]; at 50.0 µM): 92.2% (active) | growth inhibition ([11]; at 100.0 µM): 93% (active) | growth inhibition ([12]; at 1.2 µM): 17% | growth inhibition ([12]; at 3.7 µM): 12% | growth inhibition ([12]; at 11.0 µM): 62% | growth inhibition ([12]; at 33.0 µM): 89% (active) | growth inhibition ([12]; at 100.0 µM): 89% (active) | growth inhibition ([13]; at 1.2 µM): 20% | growth inhibition ([13]; at 3.7 µM): 58% | growth inhibition ([13]; at 11.0 µM): 87% (active) | growth inhibition ([13]; at 33.0 µM): 96% (active) | growth inhibition ([13]; at 100.0 µM): 96% (active) | growth inhibition [14, 16]: 54% | growth inhibition [14, 17]: 97% (active) | growth inhibition ([14]; at 50.0 µM): 85.7% (active) | growth inhibition ([15]; at 1.2 µM): 21% | growth inhibition ([15]; at 3.7 µM): 34% | growth inhibition ([15]; at 11.0 µM): 78% (active) | growth inhibition ([15]; at 33.0 µM): 94% (active) | growth inhibition ([15]; at 100.0 µM): 92% (active)
